Data reported in PubChem BioAssay.
The source made the active and inactive calls. Unless noted, how the calls were made is not given here.

What was measured:
[1] = system: Wnt5a (protein binding on small-molecule microarray); assay: small molecules binding Wnt5a protein – biophysical, small-molecule microarray, 635/667 nm fluorescence, primary screen (AID 1142); details: 635 nm fluorescence, higher = more signal;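 further: fluorescence read at 667 nm with signal to noise per printed feature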
[2] = ATP-based viability of Huh7 replicon cells – cell-based, CellTiter-Glo luminescence, basal, 48 h, cytotoxicity control for HCV replication inhibitor project, primary screen (AID 1143); details: higher = more signal, called active from +8 up or from −8 down;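 further: Huh7 hepatoma cells carrying a hepatitis C replication reporter with no stimulus; test concentration not given here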
[3] = Pseudomonas biofilm growth suppression – PAO1 strain, BacTiter-Glo luminescence, LB-PBS, primary screen (AID 1144); details: P. aeruginosa PAO1 biofilm, 12 h, higher = more signal
[4] = basal CRE-LacZ reporter activity in PC12 – cell-based, unstimulated, primary screen (AID 1145); details: no forskolin, luminescence, 4.5 h, higher = more signal, called active from +8 up or from −8 down
[5] = forskolin-driven CRE-LacZ activity in PC12 – cell-based, CRE-LacZ reporter, forskolin-stimulated, primary screen (AID 1146); details: luminescence, 4.5 h, higher = more signal, called active from +8 up or from −8 down;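 further: PC12 cells with 6xCRE LacZ reporter stimulated by forskolin 10 µM; beta-galactosidase reporter signal reflecting CREB driven transcription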
[6] = target: Streptavidin (Streptomyces avidinii) (UniProt P22629); assay: compounds binding control protein streptavidin – biophysical, small-molecule microarray, 635/667 nm fluorescence, artefact control for SMM compound annotation, primary screen (AID 1147); details: higher = more signal;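 further: signal reflects streptavidin binding to arrayed compounds as a control protein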
Sequence of Streptavidin (Streptomyces avidinii) (P22629 whole entry, looked up): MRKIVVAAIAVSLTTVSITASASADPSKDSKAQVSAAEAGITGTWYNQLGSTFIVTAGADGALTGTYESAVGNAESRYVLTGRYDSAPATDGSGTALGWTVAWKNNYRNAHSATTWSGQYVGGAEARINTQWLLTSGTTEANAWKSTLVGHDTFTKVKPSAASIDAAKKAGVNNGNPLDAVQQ

[7] = probe aInhba binding on compound microarray – biochemical, small-molecule microarray, 635/667 nm fluorescence, primary screen (AID 1148); details: higher = more signal;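 further: score merges 667nm spot fluorescence with signal-to-noise for antibody binding to printed compounds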
Torsin-1A (Homo sapiens) [8] = target: Torsin-1A (Homo sapiens) (UniProt O14656); assay: TOR1A wild-type binding on microarray – cell lysate, small-molecule microarray, lysate, 635/667 nm, primary screen (AID 1149); details: COS7 hTOR1A-WT lysate, 635 nm fluorescence, higher = more signal
Sequence of Torsin-1A (Homo sapiens) (O14656 whole entry, looked up): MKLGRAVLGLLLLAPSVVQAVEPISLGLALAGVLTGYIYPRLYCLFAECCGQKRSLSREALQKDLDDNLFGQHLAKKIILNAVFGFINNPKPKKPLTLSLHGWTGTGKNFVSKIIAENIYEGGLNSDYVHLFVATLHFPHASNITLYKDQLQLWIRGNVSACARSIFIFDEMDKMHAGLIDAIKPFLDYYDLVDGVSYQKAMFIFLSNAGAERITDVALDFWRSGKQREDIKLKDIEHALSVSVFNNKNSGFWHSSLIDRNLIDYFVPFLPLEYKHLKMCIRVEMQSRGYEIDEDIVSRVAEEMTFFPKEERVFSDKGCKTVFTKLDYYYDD

Torsin-1A (Homo sapiens) [9] = target: Torsin-1A (Homo sapiens) (UniProt O14656); assay: torsin A mutant lysate binding on microarrays – cell lysate, small-molecule microarray, COS7 lysate, 635/667 nm fluorescence, primary screen (AID 1150); details: COS7 hTOR1A mutant lysate, 635 nm fluorescence, higher = more signal;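 further: score pools 667 nm emission and signal to noise measuring lysate protein binding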
[10] = system: Sonic hedgehog protein (Shh); assay: Sonic hedgehog microarray binding compounds – biochemical, small-molecule microarray, 635/667 nm fluorescence, primary screen (AID 1151); details: 635 nm fluorescence, higher = more signal;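 further: Shh protein binding to compounds spotted on small-molecule microarray slides; score combines spot fluorescence intensity with signal-to-noise across triplicate slides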
[11] = optical density shifts of acrAB sulA E. coli – strain DRC41, OD650, 48 h, E. coli filamentation inducer project, primary screen (AID 1152); details: higher = more signal, called active from +8 up or from −8 down;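 further: E. coli MC1000 strain DRC41 lacking acrAB efflux pump and sulA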
[12] = probe aLefty1 binding on compound microarray – biochemical, small-molecule microarray, 635/667 nm fluorescence, primary screen (AID 1153); details: higher = more signal;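 further: score merges spot fluorescence with signal-to-noise ratio from the scanned slide images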
[13] = plasmodial surface anion channel blockers, osmotic lysis – cell-based, P. falciparum Indochina, OD700, 1 h, primary screen (AID 1154); details: P. falciparum Indochina infected RBC osmotic lysis, higher = more signal, called active from +8 up or from −8 down
[14] = plasmodial surface anion channel blockers, osmotic lysis – cell-based, P. falciparum Indochina, OD700, 2 h, primary screen (AID 1155);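 further: lysis reports solute entry through the parasite surface anion channel PSAC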; details: P. falciparum Indochina infected erythrocytes, higher = more signal, called active from +8 up or from −8 down
[15] = changes in parasitized red cell lysis, either direction – P. falciparum Indochina, OD700, 3 h, PSAC antagonist project, primary screen (AID 1156); details: P. falciparum-infected erythrocytes, osmotic lysis, higher = more signal, called active from +8 up or from −8 down
[16] = plasmodial surface anion channel blockers, osmotic lysis – cell-based, P. falciparum Indochina, OD700, 18 h, primary screen (AID 1157); details: P. falciparum Indochina infected erythrocytes, osmotic lysis OD700, 18 h; higher = more signal, called active from +8 up or from −8 down
[17] = S6 kinase pathway phospho-S6 level changes – cell-based, A549, cytoblot, luminescence, serum-stimulated, primary screen (AID 1158); details: 5 h, higher = more signal;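 further: serum-stimulated A549 lung adenocarcinoma cells; signal is phosphorylated S6 detected by cytoblot immunostaining with HRP secondary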
[18] = target: NADPH oxidase 2 (Homo sapiens) (UniProt P04839); assay: compounds shifting NOX2 Amplex Red fluorescence – cell-based, HEK293-NOX2, PMA-stimulated, NOX inhibitor project, primary screen (AID 1159); details: 45 min, higher = more signal, called active from +8 up or from −8 down; further: test concentration not given here
Sequence of NADPH oxidase 2 (Homo sapiens) (P04839 whole entry, looked up): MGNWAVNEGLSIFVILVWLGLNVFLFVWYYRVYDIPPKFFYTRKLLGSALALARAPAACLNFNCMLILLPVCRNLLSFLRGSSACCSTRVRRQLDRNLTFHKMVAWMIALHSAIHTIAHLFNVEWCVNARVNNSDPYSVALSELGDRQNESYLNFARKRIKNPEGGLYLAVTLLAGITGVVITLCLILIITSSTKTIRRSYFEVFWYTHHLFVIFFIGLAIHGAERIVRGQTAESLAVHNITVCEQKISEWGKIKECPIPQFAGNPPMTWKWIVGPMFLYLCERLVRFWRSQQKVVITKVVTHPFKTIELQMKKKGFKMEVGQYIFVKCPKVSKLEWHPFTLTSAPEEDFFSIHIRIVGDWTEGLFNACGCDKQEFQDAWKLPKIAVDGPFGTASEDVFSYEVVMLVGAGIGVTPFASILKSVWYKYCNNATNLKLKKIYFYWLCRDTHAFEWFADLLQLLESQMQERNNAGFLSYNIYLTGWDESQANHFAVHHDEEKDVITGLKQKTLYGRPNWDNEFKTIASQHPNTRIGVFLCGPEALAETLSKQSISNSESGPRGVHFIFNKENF

[19] = target: NADPH oxidase 4 (Homo sapiens) (UniProt Q9NPH5); assay: compounds shifting NOX4 Amplex Red fluorescence – cell-based, HEK293-NOX4, tetracycline-induced, NOX inhibitor project, primary screen (AID 1160); details: HEK293-NOX4, Amplex Red H2O2 fluorescence, 45 min; higher = more signal, called active from +8 up or from −8 down
Sequence of NADPH oxidase 4 (Homo sapiens) (Q9NPH5 whole entry, looked up): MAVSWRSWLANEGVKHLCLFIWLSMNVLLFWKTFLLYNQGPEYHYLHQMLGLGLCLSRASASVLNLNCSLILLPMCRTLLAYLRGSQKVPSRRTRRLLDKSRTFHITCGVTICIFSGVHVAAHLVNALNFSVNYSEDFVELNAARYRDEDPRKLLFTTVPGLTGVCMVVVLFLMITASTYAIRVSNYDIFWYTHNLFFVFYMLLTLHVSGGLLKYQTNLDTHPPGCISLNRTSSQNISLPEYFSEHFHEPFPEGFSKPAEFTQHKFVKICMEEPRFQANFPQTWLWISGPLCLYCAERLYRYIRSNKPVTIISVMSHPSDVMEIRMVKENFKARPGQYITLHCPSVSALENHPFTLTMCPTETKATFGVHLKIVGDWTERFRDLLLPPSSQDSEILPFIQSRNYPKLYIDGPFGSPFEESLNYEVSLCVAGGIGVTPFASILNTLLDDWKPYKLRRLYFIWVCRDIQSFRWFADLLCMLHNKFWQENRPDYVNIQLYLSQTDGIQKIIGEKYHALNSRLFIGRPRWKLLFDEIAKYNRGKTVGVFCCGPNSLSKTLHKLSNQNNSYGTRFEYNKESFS

[20] = target: NADPH oxidase 5 (Homo sapiens) (UniProt Q96PH1); assay: compounds shifting NOX5 Amplex Red fluorescence – cell-based, HEK293-NOX5, NOX inhibitor project, primary screen (AID 1161); details: HEK293-NOX5, ionomycin, 45 min, higher = more signal
Sequence of NADPH oxidase 5 (Homo sapiens) (Q96PH1 whole entry, looked up): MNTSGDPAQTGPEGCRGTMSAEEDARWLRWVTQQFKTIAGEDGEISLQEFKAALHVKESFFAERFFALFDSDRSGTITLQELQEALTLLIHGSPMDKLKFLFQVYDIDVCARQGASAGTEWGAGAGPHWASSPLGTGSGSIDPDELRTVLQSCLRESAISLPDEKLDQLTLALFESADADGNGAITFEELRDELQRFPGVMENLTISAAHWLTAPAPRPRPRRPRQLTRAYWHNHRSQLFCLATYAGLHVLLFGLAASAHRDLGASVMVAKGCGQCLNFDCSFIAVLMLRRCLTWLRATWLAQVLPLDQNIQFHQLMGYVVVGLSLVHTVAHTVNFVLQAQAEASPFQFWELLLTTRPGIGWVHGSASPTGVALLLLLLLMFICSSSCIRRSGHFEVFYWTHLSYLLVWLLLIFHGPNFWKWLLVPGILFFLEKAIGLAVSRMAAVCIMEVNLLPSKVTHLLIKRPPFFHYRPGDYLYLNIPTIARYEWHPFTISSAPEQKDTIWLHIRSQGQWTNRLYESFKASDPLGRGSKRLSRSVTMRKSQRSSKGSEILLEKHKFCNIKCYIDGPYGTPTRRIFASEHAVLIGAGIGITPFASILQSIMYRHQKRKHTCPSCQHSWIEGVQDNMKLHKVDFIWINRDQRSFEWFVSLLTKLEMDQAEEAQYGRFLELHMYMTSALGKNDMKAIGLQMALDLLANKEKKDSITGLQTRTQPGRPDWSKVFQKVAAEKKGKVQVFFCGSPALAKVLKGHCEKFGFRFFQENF

SMILES	composite z-score [1]	z-score [2]	z-score [3]	z-score [4]	z-score [5]	composite z-score [6]	composite z-score [7]	composite z-score (Torsin-1A (Homo sapiens) [8])	composite z-score (Torsin-1A (Homo sapiens) [9])	composite z-score [10]	z-score [11]	composite z-score [12]	z-score [13]	z-score [14]	z-score [15]	z-score [16]	z-score [17]	z-score [18]	z-score [19]	z-score [20]
C[N+](C)(C)CCCC[C@@H]1NC(=O)[C@@H]2C[C@H](C(=O)NCCCCCCNC(=O)CS)[C@H](c3cccc(OCCO)c3)N2C1=O	-0.326	0.214 (inactive)	-0.555 (inactive)	-0.671 (inactive)	-0.29 (inactive)	-1.12	-0.231	0.23	1.87	1.54	-0.0169 (inactive)	-0.012	5.87 (inactive)	1.39 (inactive)	-0.293 (inactive)	0.644 (inactive)	0.133	1.85 (inactive)	1.12 (inactive)	1.45
COc1ccc(C(=O)Nc2cccc(CN3C(=O)[C@@]4(O[C@@H](CC(=O)N5Cc6ccccc6C[C@H]5CO)[C@H]([Si](C)(C)c5ccc(OC)cc5)[C@H]4C)c4ccccc43)c2)cc1	0.209	-5.04 (inactive)	-0.473 (inactive)	4.45 (inactive)	-0.534 (inactive)	0.395	-0.0095	0.726	0.488	2.06	-0.333 (inactive)	0.139	4.24 (inactive)	1.49 (inactive)	0.712 (inactive)	0.768 (inactive)	1.33	-1.03 (inactive)	0.0938 (inactive)	-0.713
CCCC[C@H]1OB(O)C[C@H]2C1=C(COc1ccccc1)C[C@H]1C(=O)N(Cc3ccccc3)C(=O)[C@H]12	-0.0155	-1.72 (inactive)	-0.375 (inactive)	1.13 (inactive)	-0.208 (inactive)	1.49	-0.0136	-0.518	0.106	1.76	-0.288 (inactive)	0.179	6.03 (inactive)	1.38 (inactive)	0.0146 (inactive)	0.475 (inactive)	-0.056	-0.0336 (inactive)	0.143 (inactive)	0.245
COC(=O)[C@@]1(Cc2ccc(F)cc2)[C@H]2c3cc(C(=O)N(C)C)n(CCc4c[nH]c5ccc(OC)cc45)c3C[C@H]2CN1C(=O)c1ccccc1	0.325	-3.84 (inactive)	1.41 (inactive)	1.54 (inactive)	0.883 (inactive)	1.18	0.351	1.03	1.31	-1.11	-1.77 (inactive)	0.441	6.52 (inactive)	0.1 (inactive)	1.24 (inactive)	-0.975 (inactive)	1.87	-3.45 (inactive)	-3.18 (inactive)	-5.53
COC(=O)[C@@]1(Cc2ccccc2)[C@H]2c3cc(C(=O)N(C)C)n(Cc4cc(F)c(F)c(F)c4)c3C[C@H]2CN1C(=O)c1ccccc1	0.312	-3.19 (inactive)	0.301 (inactive)	0.0109 (inactive)	-0.214 (inactive)	0.773	0.681	0.0663	0.12	-0.578	-1.61 (inactive)	0.611	8.57 (active)	1.65 (inactive)	0.893 (inactive)	1.4 (inactive)	-0.0786	-0.0214 (inactive)	1.57 (inactive)	2.13
Cc1ccc(C(C)CC(O)C2C=CC3C(=O)NC(=O)C3N2Nc2ccccn2)o1 (stereo not given)	-0.0405	1.2 (inactive)	-1.31 (inactive)	-0.712 (inactive)	-0.364 (inactive)	-0.585	0.0797	0.81	0.282	0.452	0.488 (inactive)	-0.154	0.494 (inactive)	0.481 (inactive)	-0.284 (inactive)	0.606 (inactive)	-0.439	0.36 (inactive)	-2.17 (inactive)	-1.52
O=C(NCc1ccccc1)[C@@H]1c2ccccc2C(=O)N(Cc2cc(F)cc(C(F)(F)F)c2)[C@H]1c1ccc(CO)cc1	0.0748	-1.26 (inactive)	0.339 (inactive)	-0.0888 (inactive)	-1.61 (inactive)	0.0709	0.0227	0.484	0.426	1.15	0.363 (inactive)	0.0455	5.82 (inactive)	1.23 (inactive)	1.03 (inactive)	0.156 (inactive)	-0.26	-2.01 (inactive)	0.598 (inactive)	-1.58
O=C1C2C=CC(C(O)C3CC=CCC3)N(n3cnnc3)C2C(=O)N1Cc1ccccc1 (stereo not given)	-0.149	0.227 (inactive)	0.356 (inactive)	0.332 (inactive)	0.705 (inactive)	0.0704	-0.128	0.187	-0.0519	-0.183	-1.37 (inactive)	0.0455	1.36 (inactive)	0.585 (inactive)	0.576 (inactive)	0.388 (inactive)	-0.792	-0.621 (inactive)	-1.61 (inactive)	-1.34
COC(=O)[C@@]1(Cc2ccccc2)[C@H]2c3cc(C(=O)N(C)C)n(Cc4ccccc4)c3C[C@H]2CN1C(=O)c1ccccc1	0.347	-0.513 (inactive)	0.0307 (inactive)	0.776 (inactive)	1.08 (inactive)	1.68	0.209	-0.314	0.766	-0.867	-1.39 (inactive)	0.177	1.54 (inactive)	0.488 (inactive)	0.775 (inactive)	0.667 (inactive)	-0.608	0.543 (inactive)	-0.0416 (inactive)	-0.0705
CCOC(=O)C[C@H]1[C@H](OC(=O)c2ccccc2-c2ccccc2)[C@@H](NC(=O)c2ccc(-c3ccccc3)cc2)c2cc(OCCCO)ccc2N1C(=O)c1ccccc1	0.0187	-0.134 (inactive)	0.945 (inactive)	3.85 (inactive)	-1.14 (inactive)	0.236	0.0569	-0.29	0.272	0.684	0.657 (inactive)	0.0121	0.568 (inactive)	0.135 (inactive)	1.02 (inactive)	0.157 (inactive)	1.1	0.35 (inactive)	0.169 (inactive)	1.46
C=CCC(OC(C)=O)[C@@H]1[C@@H](N(Cc2cc3ccccc3o2)C(=O)c2cccc3ccccc23)c2cc(OCCCO)ccc2N1C(=O)Cc1ccc(OC)cc1 (stereo not given in full)	0.235	-1.1 (inactive)	0.0686 (inactive)	0.279 (inactive)	0.496 (inactive)	-0.0552	-0.0804	0.175	0.138	1.16	-0.901 (inactive)	-0.195	1.7 (inactive)	0.923 (inactive)	1.66 (inactive)	0.629 (inactive)	0.907	-1.79 (inactive)	-0.428 (inactive)	-1.57
C/C=C/[C@H](CCn1cc([C@H](O)c2ccccc2)nn1)[Si](C)(C)c1ccc(OC)cc1	-0.582	-1 (inactive)	0.303 (inactive)	-0.272 (inactive)	0.0712 (inactive)	-0.832	-0.263	0.0596	-0.57	-0.478	-0.356 (inactive)	0.0038	5.6 (inactive)	0.755 (inactive)	0.39 (inactive)	0.13 (inactive)	0.293	0.576 (inactive)	-0.0887 (inactive)	-2.11
CCCNC(=O)[C@@]1(C)c2ccccc2C(=O)N(Cc2cc(C(F)(F)F)cc(C(F)(F)F)c2)[C@H]1c1ccc(CO)cc1	-0.332	-5.52 (inactive)	-0.889 (inactive)	0.0548 (inactive)	0.532 (inactive)	-0.974	-0.128	-0.0659	-0.216	0.103	-0.253 (inactive)	-0.0711	4.6 (inactive)	-0.305 (inactive)	1.97 (inactive)	-0.754 (inactive)	1.49	-1.98 (inactive)	-3.17 (inactive)	-3.73
COc1ccc([Si](C)(C)[C@@H]2[C@@H](CCO)O[C@]3(C(=O)N(Cc4cccc(N5CCCCC5=O)c4)c4ccccc43)[C@H]2C)cc1	-0.0438	-7.9 (inactive)	0.671 (inactive)	15.5 (active)	0.456 (inactive)	-0.276	-0.024	0.38	0.965	1.27	-0.402 (inactive)	0.236	5.77 (inactive)	2.69 (inactive)	0.703 (inactive)	2 (inactive)	-0.549	-2.79 (inactive)	-0.322 (inactive)	1.54
Cc1ccc(S[C@]2(C(=O)NCC(F)(F)F)CC(=O)N(C3Cc4ccccc4C3)[C@@H]2c2ccc(CO)cc2I)cc1	-0.465	-1.42 (inactive)	-0.46 (inactive)	-0.231 (inactive)	0.0489 (inactive)	-0.457	-0.0471	0.108	-0.248	-0.703	1.1 (inactive)	0.0013	6.63 (inactive)	1.29 (inactive)	0.577 (inactive)	0.526 (inactive)	-0.204	0.994 (inactive)	-1.56 (inactive)	1.06
O=C(NCCN1CCOCC1)[C@@H]1c2ccccc2C(=O)N(Cc2cc(F)cc(C(F)(F)F)c2)[C@H]1c1ccc(CO)cc1	-0.33	-0.269 (inactive)	0.153 (inactive)	0.378 (inactive)	0.0284 (inactive)	-0.78	0.422	0.543	0.165	1.76	-0.61 (inactive)	-0.0492	3.37 (inactive)	0.298 (inactive)	0.884 (inactive)	0.0839 (inactive)	-0.287	1.44 (inactive)	1.12 (inactive)	2
COc1ccc(CCNC(=O)[C@@]2(C)c3ccccc3C(=O)N(Cc3ccccc3)[C@H]2c2ccc(CO)cc2)cc1	0.968	-5.28 (inactive)	-2.01 (inactive)	0.208 (inactive)	0.303 (inactive)	1.3	0.122	2.07	1.67	2.16	1.09 (inactive)	0.187	6.03 (inactive)	0.219 (inactive)	0.474 (inactive)	-0.73 (inactive)	2.24	-3.58 (inactive)	-3.9 (inactive)	-4.78
